Source: PubChem (several laboratories)
Shown are actives, neighbours in structure and some others; about 9.6% of the full set was active somewhere.
Lmaj promast = Leishmania major promastigote growth inhibition, primary screen; inhibition, % at 10 µM; Leishmania major promastigotes, resazurin fluorescence viability; 200,000 compounds, 9% hits; in the data active = inhibition above about 50%;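 note: promastigotes grown with compound for 44 hours at 28 °C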
INS promoter inh = inhibitors of insulin promoter-driven GFP, primary screen, imaging, TRM-6 cells (human fetal islet line), eGFP reporter, cell count | 130,000 compounds, 0.9% hits | inhibition, % at 2 µM | reporter expression induced with tamoxifen;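 active = inhibition above the mean plus 3 SD, with well images judged a real hit on visual review, cut at about 60% in these data, passing the limit was not always enough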
Insulin prom up = insulin promoter activators in MIN6 cells, imaging, high-content screening, mouse beta cells; MIN6 insulin promoter-GFP reporter; stronger effect = higher value; z-score at 5 µM; 190,000 compounds, 0.3% hits;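 active = z-score above 3 at 5 µM with at least 500 cells counted in the well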
Autophagy HCS = autophagy modulators in MEF cells, primary screen, imaging, high-content, MEF GFP-LC3. MEF GFP-LC3 puncta imaging; test concentration mostly 10 µM. calls only at 10 µM (by protocol). 190,000 compounds, 0.98% hits;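 active = percentage of spot-positive cells more than 3 SD above its plate mean, without a fluorescence outlier flag or 80% toxicity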;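 note: spot-positive cell cutoff set from DMSO-treated cells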
HCT116 bCat-KO = primary screen for growth suppressors in beta-catenin knockout HCT116 cells (colon tumor, human). HCT116 beta-catenin knockout viability, CellTiter-Glo, 60 h; stronger effect = lower value. 140,000 compounds, 1.5% hits. viability, % at 10 µM;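 active = viability at or under a set limit, the compound median less 4 SD, cut at about 6% in these data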;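 note: 0% = Hyamine 1622 control at 20 µM and 100% = untreated cell control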
HCT116 PTEN-null = growth suppression of PTEN-null HCT116, primary screen, cell-based, CellTiter-Glo; viability, % at 10 µM; HCT116 PTEN-null viability, 60 h; stronger effect = lower value; 140,000 compounds, 1.2% hits;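 active = viability at or below a set limit, 4 SD under the median of all tested compounds, cut at about 3.7% in these data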;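 note: PTEN knockout HCT116 line with beta catenin targeted HCT116 as companion control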
Starred values were filed as active, the others as inactive; i = inactive; ? = inconclusive; . = not tested or not shown; + = active, no number.

SMILES	Lmaj promast	INS promoter inh	Insulin prom up	Autophagy HCS	HCT116 bCat-KO	HCT116 PTEN-null
COc1ccc(CN2CCN(C(=O)CC(C)C)CC2)c2ccccc12	4	75*	1	i	87	80
CSc1ccccc1C(=O)Nc1ccccc1C	7	.	0.35	i	.	.
COc1ccc(-n2cnc3ccccc32)cc1	8	19	0.75	i	92	104
CC(=O)C1=C(O)C(=O)N(Cc2ccco2)C1c1cccc(F)c1 (centres undefined)	-7	-50	0.09	i	.	.
COc1cccc(-n2c(CN3CCN(c4cccc(C)c4)C(C)C3)nc3ccc([N+](=O)[O-])cc3c2=O)c1 (centres undefined)	66*	22	-0.53	i	71	65
COC(=O)c1cscc1NC(C)=O	-6	75*	0.84	i	98	104
CCOC(=O)c1c(C)nc2c3ccccc3ccn12	6	62	-0.01	i	100	102
C=CCNC(=S)NCC1COc2ccccc2O1 (centres undefined)	-4	-21	0.6	i	94	89
SC(COCc1ccccc1)CN1CCN(Cc2ccc3c(c2)OCO3)CC1 (centres undefined)	58*	.	0	i	70	67
CCC(C)c1ccc2oc(-c3ccc(NC(=O)Cn4cnc5c(=O)n(C)c(=O)n(C)c54)cc3)nc2c1 (centres undefined)	22	-196	-0.29	i	1.6*	1.5*
CC(C)c1nnc(NC(=O)CCC(=O)N2CCN(Cc3ccccc3)CC2)s1	-5	53	-0.53	i	84	92
O=C(CCl)Nc1cccc2ncccc12	49	-17	4*	i	50	56
CCn1c(SCC(=O)NNC(=O)c2ccco2)nnc1-c1ccco1	2	-13	-0.13	i	.	.
Cc1[nH]c2ccccc2c1/C=N/NC(=O)CCC(=O)NCc1ccccc1	-4	.	0.78	i	.	.
CCC(C)C(NC(=O)c1ccccc1NC(=O)c1ccc(C)cc1)C(=O)O (centres undefined)	2	.	.	i	.	.
CCCCCc1ccc(OCCCC[n+]2ccccc2)c(CCCCC)c1	101*	-38	?	i	.	.
Cc1ccc2[nH]c(=O)c(C(c3nnnn3Cc3ccccc3)N3CCc4ccccc43)cc2c1 (centres undefined)	74*	-121	0.46	i	90	94
COC(=O)c1ccc(N2CCN(C)CC2)c(NC(=O)COc2ccc(OC)cc2)c1	26	9	.	+	98	98
CCCc1ccc(OCC(O)CN2CCN(c3ccccc3)CC2)cc1 (centres undefined)	94*	.	-0.79	i	97	96
CC1C(c2ccccc2)N(C)C(c2ccccc2)C(C)C1(O)C#Cc1ccccc1 (centres undefined)	69*	10	-0.4	i	39	34
O=C(Nc1nc(-c2ccc(S(=O)(=O)N3CCCC3)cc2)cs1)c1ccco1	97*	-17	-0.1	i	57	48
O=C(NC1CCCCC1)C(c1ccc(F)cc1)N(CCc1ccccc1)C(=O)CN1C(=O)c2ccccc2S1(=O)=O (centres undefined)	50*	-131	.	i	38	60
C[C@H]1C=C(C(=O)N2CCN(Cc3ccc4c(c3)OCO4)CC2)O[C@@H](OCc2ccc(CO)cc2)C1	-1	.	0.16	i	.	.
Cc1cc(C2(c3ccc(O)c(C)c3)C(=O)Nc3ccccc32)ccc1O	93*	-127	-0.04	i	1.1*	1.5*
Cc1ccc(-n2nnnc2-c2cccc(C)c2)cc1	0	.	-0.25	i	.	.
SMILES	Lmaj promast	INS promoter inh	Insulin prom up	Autophagy HCS	HCT116 bCat-KO	HCT116 PTEN-null
O=C(Nc1ccc(F)cc1)Nc1ccc([N+](=O)[O-])cn1	0	20	-0.17	+	.	.
CCC(C(=O)OCC(=O)Nc1ccc(OC)cc1OC)c1ccccc1 (centres undefined)	3	.	0.18	i	.	.
Cc1ccccc1-c1nc(CN2CCC(C(=O)NCC3CCCO3)CC2)c(C)o1 (centres undefined)	-10	.	-0.2	i	97	97
Cc1ccc2c(c1)C(c1ccc(N3CCOCC3)cc1)=NNC(c1cccs1)=N2	86*	18	-0.52	i	84	70
COc1cccc(C2C=C(Nc3ccccc3)C(=O)N2c2ccccc2)c1 (centres undefined)	66*	-36	-0.87	i	92	77
CCN(CC)CCN1C2=C(C(=O)CC(C)(C)C2)C(c2cccc(F)c2)C2=C1CC(C)(C)CC2=O	22	-140	0.22	i	.	.
COc1ccc(NC(=O)Nc2cc(C)ccc2OC(F)F)c(OC)c1	67*	-45	.	i	98	100
O=C(O)COCCN1CCN([C@H](c2ccccc2)c2ccc(Cl)cc2)CC1	.	.	0.49	.	.	.
Cc1cc(C)n(CC(=O)N2c3ccccc3Sc3ccccc32)n1	61*	48	-0.22	i	100	100
CN(C)CCOc1cccc(Cl)c1	-6	20	0	i	95	96
COc1cccc(CN(CC2CCCO2)S(=O)(=O)c2ccc(-n3cnnn3)c(OC)c2)c1 (centres undefined)	5	.	-0.28	i	.	.
COc1cc(/C=N/NC(=O)c2ccc(COc3cc(C)ccc3C(C)C)cc2)cc(OC)c1O	37	23	-0.13	i	68	78
O=C(Oc1ccccc1N1C(=O)C2CCCCC2C1=O)c1ccc(Cl)cc1 (centres undefined)	2	8	1	i	88	88
Cc1cc(C)nc(/N=C(\N)Nc2ccccc2-c2ccccc2)n1	96*	.	-2.2	i	.	.
CCOc1cc(/C=N\NC(=O)Cc2ccccc2)ccc1OCC(=O)Nc1ccc(C)c(C)c1	-1	13	0.98	i	15	20
CCOCCCNC(=S)N1C2CCC1CC(NC(=O)Nc1ccc(C(=O)OCC)cc1)C2 (centres undefined)	11	.	0.25	i	.	.
CCN(Cc1ccccc1)C(=O)CS(=O)(=O)c1ccccc1	-1	.	-1	i	.	.
Cc1ccc(C(=O)OCC(=O)Nc2ccc(N(C)C)cc2)cc1NC(=O)c1ccco1	45	-5	.	i	89	107
NC(=O)/C(=C/c1cccnc1)NC(=O)c1ccccc1	.	.	-0.22	.	.	.
O=C(NC1(C(F)(F)F)N=C2SCCN2C1=O)c1ccccc1 (centres undefined)	1	-26	0.61	i	87	87
Cc1cc(NC(=O)CSc2nnc(C3CC3)n2-c2ccccc2)no1	-3	.	.	i	.	.
CCN(CC)CCn1c(=S)[nH]c2ccc(Br)cc2c1=O	10	-33	0.34	i	.	.
COc1ccc([N+](=O)[O-])cc1N(CC(O)CN1CCCCC1)S(=O)(=O)c1ccccc1 (centres undefined)	82*	.	0.05	i	.	.
CC(C)(CSc1nncn1N)NS(=O)(=O)c1ccc(Cl)cc1	-3	77*	0.08	i	96	100
O=C(COC(=O)CCSc1ccccc1)Nc1ccc(F)cc1Cl	53*	-24	0.35	i	96	100
CCOC(=O)N1CCN(C(=O)Cc2ccc(Cl)cc2)CC1	-6	-18	0.25	i	86	82
